Data from PubChem BioAssay (NCI).
This is part of a sample that, as a whole, favours compounds with a hit. Of some 83,000 tested, about 20% had one in any assay.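 Testing used 96-well plates and a 48-hour single-concentration exposure. Example: -40 means 40% of the starting cells died.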 Active and inactive are the calls of the source.

The molecules below were run on NCI-H23 lung (assay: NCI-60 one-dose screen, 48 h (100 = growth as untreated, 0 = no growth, -100 = all killed)). Conditions: 10 µM unless noted.
Protocol: Growth inhibition of the NCI-H23 human Non-Small Cell Lung tumor cell line is measured as a screen for anti-cancer activity. Cells are grown in 96 well plates and exposed to the test compound for 48 hours. Compounds are tested at a single concentration, which is 10^-5 M for most compounds. The reported endpoint is percent growth (GI% or GIPRCNT), where numbers from 0 - 100% represent growth inhibition, and numbers from -100% - 0 represent cell death. For example, a value of 40 represents 60% growth inhibition. A value of 0 means no net growth occurred over the course of the experiment. A value of -40 indicates 40% of cells at the beginning of the experiment died by the end of the experiment. A value of -100 means all cells are dead at the end of the experiment.
NCI-60 Human Tumor Cell Lines Screen was performed using the standard one-dose NCI protocol, which is described in more detail at https://dtp.cancer.gov/discovery_development/nci-60/default.htm.
Compounds with GIPRCNT values below 10 were considered active. Activity score was based on GIPRCNT using the following formula: […]
Score is 0 for GIPRCNT values of 100 or above, 50 for GIPRCNT values of 0, and 100 for GIPRCNT values of -100.

Row | Compound | growth
1 | C#CCN1C(=O)/C(=c2\sc3n(c2=O)NC2C(N=3)N(CC)C(=O)N2CC)c2ccccc21 (stereo not given) | 54.1% (inactive)
2 | C=C1C(=O)O[C@H]2[C@H]1CC/C(Cn1cc(-c3ccccc3C(F)(F)F)nn1)=C\CC[C@@]1(C)O[C@@H]21 | 7.85% (active)
3 | Cc1ccc(Nc2ncnc3c2sc2ncccc23)cc1 | 101% (inactive)
4 | COc1cc(Br)c(OC)cc1Br | 78% (inactive)
5 | COc1cc(C2C3=C(COC3=O)Nc3c2ccc2c3CCCC2)cc2c1OCO2 (stereo not given) | 16.4% (inactive)
6 | CCN(CC)P(=O)(N(CC)CC)N(CCCSC/C=C(\C)CC/C=C(\C)CCC=C(C)C)CCCN1CCN(C)CC1 | 110% (inactive)
7 | CCCC1OC(c2ccc(C(C)C)cc2)OCC1CC (stereo not given) | 98.8% (inactive)
8 | CCC(c1ccc(OC)cc1)C(CC)c1ccc(OCC[N+](C)(C)C)cc1 (stereo not given) | 48.8% (inactive)
9 | Cc1oc2nc[nH]c(=O)c2c1C(=O)/C=C/c1ccc(Cl)cc1 | 39.7% (inactive)
10 | COc1cccc2cc(-c3cc4ccccc4[nH]3)c(=NC(=O)c3ccc(Cl)cc3)oc12 | 40.2% (inactive)
11 | COc1ccc(/C=C/C(=O)/C=C/c2cc3ccc(Cl)cc3[nH]c2=O)cc1 | 81.1% (inactive)
12 | ClC1=C(Cl)C(Cl)=C(Cl)C1=Cc1ccc(Cl)cc1Cl | -53.5% (active)
13 | COc1ccc(Cl)cc1NC(N)=S | 94.6% (inactive)
14 | O=C(Cc1n[nH]c(=O)c2ccccc12)OCc1c(Cl)cccc1Cl | 103% (inactive)
15 | COc1ccc(-c2nc(-c3nc4ccc(F)cc4[nH]3)cc3c2[nH]c2ccccc23)cc1 | 53.3% (inactive)
16 | COc1ccc(S(=O)(=O)Nc2cc(/C=C\c3cc(OC)c(OC)c(OC)c3)cc(OC)c2OC)cc1OC | 31.4% (inactive)
17 | C/C(=N\NC(=O)CC#N)c1cc2cc(Cl)ccc2o1 | 97.2% (inactive)
18 | NC(=O)c1cccc(N2Cc3ccccc3OC3=C2C(=O)c2c(O)ccc(O)c2C3=O)c1 | 6.02% (active)
19 | COc1cc(OC)c(C(=O)/C=C/c2cccc(C(F)(F)F)c2)c(OC)c1 | 5.06% (active)
20 | O=C(CCC(=O)OC1CCCC1)OC1CCCC1 | 105% (inactive)

Row | Compound | growth
21 | Cc1cc(Nc2nc(C(=O)Nc3ccccc3)nc3ccccc23)n[nH]1 | 77.5% (inactive)
22 | CC(=O)n1cc([C@H]2CC[C@H](c3cn(C(C)=O)c4ccccc34)c3c2[nH]c2ccccc32)c2ccccc21 | 75.7% (inactive)
23 | C=CC(=O)N[C@H](/C=C/C(=O)OCC)Cc1ccc(-c2cc(Cl)cc(Cl)c2)cc1 | 76.1% (inactive)
24 | CN(C)CCCNC(=O)C(c1ccccc1)c1ccccc1 | 93.5% (inactive)
25 | COc1ccc(C2CC(c3cccs3)=NN2c2ccc(S(=O)(=O)NC(=O)NCc3cccc(OC)c3)cc2)cc1 (stereo not given) | 97.6% (inactive)
26 | Nc1cccc2c1CN(C1CCC(=O)NC1=O)C2=O (stereo not given) | 99.4% (inactive)
27 | COc1cc(/C=C2\C=C(c3ccc(F)cc3)N(Cc3ccccc3)C2=O)cc(OC)c1OC | 62.6% (inactive)
28 | O=C(Nc1cccc(C(F)(F)F)c1)Nc1ccc(OCc2nnc(-c3ccccc3)o2)c(F)c1 | 35.7% (inactive)
29 | CC/C(=C(\c1ccc(O)cc1)c1ccc(OCCN(C)CCN(C)C(=O)CCC(=O)c2c(C)[nH]c(/C=C3\N=C(c4ccc[nH]4)C=C3OC)c2C)cc1)c1ccccc1 | 80.1% (inactive)
30 | FC(F)(F)c1cccc(-n2nnc3cnc(Nc4ccc(N5CCCCC5)cc4)nc32)c1 | 66.5% (inactive)
31 | CCOc1ccc(/C=C/C=N/NC(N)=S)cc1 | 78.7% (inactive)
32 | CC(C)C[C@H](NC(=O)[C@H](Cc1ccccc1)n1ccc(N2CCCCC2)cc1=O)B(O)O | 19.7% (inactive)
33 | O=S(=O)(NCCCNc1cc(-c2cn(-c3ccccc3)nc2-c2cccc(O)c2)ccn1)c1cccc(F)c1 | 58.6% (inactive)
34 | CCN(C(=O)c1cc2ccccc2[nH]1)[C@H]1CCC[C@@H](NCc2ccc(OC)cc2)C1 | 89.8% (inactive)
35 | NCCSC(c1ccccc1)(c1ccccc1)c1ccccc1 | 25.1% (inactive)
36 | CC(C)(C)c1ccc(S(=O)(=O)Oc2ccc3c4c(c(=O)oc3c2)CCCCC4)cc1 | 43% (inactive)
37 | COc1cc(/C=C/C(=O)c2ccc(NC(=O)CN3CCN(c4cc5c(cc4F)c(=O)c(C(=O)O)cn5C4CC4)CC3)cc2)cc(OC)c1OC | -35.6% (active)
38 | CCOC(=O)CC/C(C)=N\Nc1ccc([N+](=O)[O-])cc1 | 99.5% (inactive)
39 | COc1ccc(/C=C/C(=O)c2ccc(B(O)O)cc2)cc1O | 88% (inactive)
40 | CC1Cc2c(N(C)C)ncnc2N(C)c2ccc(Cl)cc21 (stereo not given) | 50.1% (inactive)
